# From PubChem BioAssay AID2315 (National Center for Advancing Translational Sciences (NCATS), 2010)
# Out of some 290,000 compounds screened, about 27,000 (9.3%) were called active. The sample holds actives, similar compounds and a random draw of the others, so the mix is not that of the screen. No stated cut-off is given here; in the data, active means inhibition mostly above about 28% (no sharp cut-off); inactive means mostly below about 43%.
# Assay: A qHTS for Small Molecule Inhibitors of Shiga Toxin; further: 0% is about no effect
# Details: Vero cells, Shiga toxin protein synthesis inhibition reporter; at 38.7 µM, stronger effect = higher value
row,SMILES,inhibition
1,CCn1c(CC(=O)Nc2ccccc2)nnc1SCC(=O)N1CCOCC1,-10.2% (inactive)
2,Cc1cc(OCC(=O)Nc2c(C)n(C)n(-c3ccccc3)c2=O)ccc1[N+](=O)[O-],-12.8% (inactive)
3,Cc1ccc(C(=O)Nc2ccc3c(c2)OCO3)cc1S(=O)(=O)N1CCCCC1,43.9% (inactive)
4,Brc1ccc(C2CC(c3ccccc3)=Nc3ccccc3N2)cc1 (stereo not drawn),105% (active)
5,COc1ccc(NS(=O)(=O)c2ccc(N3CCN(CCO)CC3)c([N+](=O)[O-])c2)cc1,-10.2% (inactive)
6,COc1cccc(CNC(=O)CN(C)S(=O)(=O)c2ccc3c(c2)c(=O)n(C)c(=O)n3C)c1,18.4% (inactive)
7,Cc1ccc(C2SCC(=O)N2c2ccccc2)cc1 (stereo not drawn),23.4% (inactive)
8,CC(C)CCn1c(=O)c2c(nc3n2CCCN3Cc2ccccc2)n(C)c1=O,-11.9% (inactive)
9,CC(=O)c1cc(CN2CCC(C(=O)Nc3cccc(-c4cscn4)c3)CC2)cs1,12.4% (inactive)
10,O=C(Nc1cccc2cccnc12)c1cccc(Cl)c1,87.7% (active)
11,C=CCn1c(CNS(=O)(=O)c2ccc(Br)cc2)nnc1SC,-6.56% (inactive)
12,N#CC1=C(N)Oc2c(sc3ccccc23)C1c1ccco1 (stereo not drawn),139% (active)
13,CC1(C(=O)NNC(=S)NCC2CCCO2)CC1(Cl)Cl (stereo not drawn),-2.83% (inactive)
14,CC(C)(C)c1ccc(Oc2ccc(N)cc2)cc1,-23.2% (inactive)
15,CCOc1cc(C2/C(=C(/O)c3ccc(S(=O)(=O)N4CCCCC4)cc3)C(=O)C(=O)N2CCOC)ccc1O (stereo not drawn),-10.6% (inactive)
16,CC(=O)N1CCc2c(sc(NC(=O)CCS(=O)(=O)c3ccccc3)c2C#N)C1,17.3% (inactive)
17,O=C(COc1ccccc1)Nc1ccc(C(=O)N2CCCC2)cc1,9.15% (inactive)
18,COc1cc(CN2CCC(n3nccc3NC(=O)CCCc3ccccc3)CC2)ccc1O,7.77% (inactive)
19,COc1ccc(NC(=O)CN2C(=O)CSc3ccc(S(=O)(=O)N4CCC(C)CC4)cc32)cc1,1.63% (inactive)
20,Oc1oc(-c2ccccc2Br)nc1/C=N/c1ccccn1,102% (active)
21,CSc1ccc(/C=N\NC(=O)CC(=O)NC(C)C)cc1,14.5% (inactive)
22,C=CCNC(=O)c1cc(-c2ccccc2O)on1,98.8% (active)
23,CCCCCNC(=O)C1c2ccccc2Oc2ccccc21,-12.3% (inactive)
24,CN(C)c1ccc(S(=O)(=O)NCC(=O)NCC2CCCCC2)cc1[N+](=O)[O-],3.92% (inactive)

row,SMILES,inhibition
1,Cc1ccccc1Nc1nc(N)nc(CSc2nnc3ccccn23)n1,37.1% (inactive)
2,O=C(CC1SC(=Nc2ccccc2)N(Cc2ccccn2)C1=O)Nc1cccc(Cl)c1 (stereo not drawn),44.2% (active)
3,O=C(O)C(c1ccccc1)N1C(=O)/C(=C\c2ccc(-c3cccc(Cl)c3)o2)SC1=S (stereo not drawn),-2.95% (inactive)
4,NC(=O)C1=C[C@H](c2csc3ccccc23)C[C@H](OCc2ccc(CO)cc2)O1,24% (inactive)
5,CCCc1nc(NCc2ccc3c(c2)OCO3)c2nnn(Cc3ccccc3Cl)c2n1,7.73% (inactive)
6,Cc1ccc(N(C(=O)c2snc(C(N)=O)c2N)C(C(=O)NCC2CCCO2)c2c[nH]c3ccccc23)cc1 (stereo not drawn),23.7% (inactive)
7,COc1cc(C(C)=O)ccc1OC(=O)CN1C(=O)c2ccccc2C1=O,-4.18% (inactive)
8,O=C1/C(=C/c2cccs2)CCc2ccccc21,85.4% (active)
9,O=C(CN1CCN(c2ccc(O)cc2)CC1)Nc1ccc(-c2ccccc2)cc1,2.35% (inactive)
10,CCOC(=O)C1CCN(C(=O)COc2cc(C)c(Br)c(C)c2)CC1,2.84% (inactive)
11,CCCCN(C)CCNC(=O)C1CCCN(S(=O)(=O)c2cccc3nsnc23)C1 (stereo not drawn),-5.4% (inactive)
12,O=C(CN1C(=O)/C(=C/c2ccccc2F)Sc2ccccc21)NCc1cccnc1,13.6% (inactive)
13,O=C(CSCc1ccc(Cl)cc1)N1CCN(Cc2ccc3c(c2)OCO3)CC1,1.49% (inactive)
14,O=C(N/N=C/c1ccccc1O)/C(=C/c1ccccc1)CCO,51.6% (active)
15,CCOc1cc(NC(=O)Nc2ccccc2)c(OCC)cc1NC(=O)CC,-9.09% (inactive)
16,O=C(/C=C/c1ccc(Cl)c([N+](=O)[O-])c1)c1ccc(O)cc1,10.6% (inactive)
17,COC(=O)C(C)Oc1ccc2c(c1)O/C(=C\c1cccc(Br)c1)C2=O (stereo not drawn),-4.67% (inactive)
18,Cc1nc2ccc(C(=O)N3CCN(c4ccccc4)CC3)cc2s1,11.9% (inactive)
19,CC(C)C(=O)OCC(=O)Nc1ccc2c(c1)CCC2,14.2% (inactive)
20,Cn1c(=O)[nH]c(=O)c2c1[nH]c(=S)n2Cc1ccccc1,-6.6% (inactive)
21,Cc1ccc(C)c(NC(=O)CCC(=O)NNC(=O)c2cccs2)c1,-2.76% (inactive)
22,C/C(=N\Nc1cccc(C(=O)O)c1)c1ccc2c(c1)Nc1ccccc1S2,77.7% (active)
23,CN1/C(=c2/s/c(=C3/C(=O)N(c4ccccc4)NC3=Nc3ccccc3)n(C)c2=O)C(C)(C)c2ccccc21,-12.9% (inactive)
24,O=C(NNC(=O)c1ccc(Cl)cc1Cl)c1cccs1,74.9% (active)
